30 molecules from PubChem BioAssay (Tox21) can be followed below.

For experiment [1], the target named is Cytochrome P450 2C19 (Homo sapiens) (UniProt P33261). Briefly: Cytochrome P450 Family 2 Subfamily C Member 19 (CYP2C19) small molecule antagonists: luciferase reporter qHTS assay (AID 1671197). Note: nearly all actives have a fitted effect of over 65% in size. Note: potency is the fitted concentration of half-maximal effect. The settings on record: P450-Glo CYP2C19 enzyme, luciferin luminescence, 1 h; series mostly up to 115 µM. Put shortly:
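Light output is proportional to CYP2C19 activity: proluciferin substrate is converted to luciferin, then detected by a luciferin detection reagent that also stops the 1 h, 37C NADPH-driven reaction. Ketoconazole serves as positive control.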

Experiment [2] has as its target Cytochrome P450 2C9 (Homo sapiens) (UniProt P11712). Briefly: Cytochrome P450 Family 2 Subfamily C Member 9 (CYP2C9) small molecule antagonists: luciferase reporter qHTS assay (AID 1671198). Note: nearly all actives have a fitted effect of over 50% in size. Note: potency is the fitted concentration of half-maximal effect. The settings on record: P450-Glo CYP2C9 enzyme assay, luciferin luminescence; series mostly up to 115 µM. In short, it runs like this: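 Enzyme-substrate mix preincubated with compound 10 min at room temperature; reaction started with NADPH regeneration solution, 1 h 37C. Luminescent luciferin product read after 20 min detection reagent.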
For orientation: Reporter assays use an easily measured gene product as a stand-in for the process of interest.

Experiment [3] deals with Cytochrome P450 1A2 (Homo sapiens) (UniProt P05177). The experiment in a line: Cytochrome P450 Family 1 Subfamily A Member 2 (CYP1A2) small molecule antagonists: luciferase reporter qHTS assay (AID 1671199). Note: nearly all actives have a fitted effect of over 50% in size. Note: potency is the fitted concentration of half-maximal effect. As to conditions: P450-Glo CYP1A2 enzyme, luciferin luminescence, 1 h; series mostly up to 115 µM. Put shortly: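 Read-out is luminescence from luciferin detection reagent (20 min) proportional to CYP1A2 activity; compounds in DMSO preincubated 10 min with enzyme and proluciferin substrate, then NADPH regeneration solution, 1 h, room temperature.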

The target in experiment [4] is Cytochrome P450 3A4 (Homo sapiens) (UniProt P08684). Briefly: Cytochrome P450 Family 3 Subfamily A Member 4 (CYP3A4) small molecule antagonists: luciferase reporter qHTS assay (AID 1671201). Note: nearly all actives have a fitted effect of over 50% in size. Note: potency is the fitted concentration of half-maximal effect. The settings on record: P450-Glo CYP3A4 enzyme, luciferin luminescence, 1 h; series mostly up to 115 µM. In short, it runs like this:
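P450-Glo CYP3A4 system with proluciferin substrate; compounds preincubated 10 min RT with enzyme-substrate mix, then NADPH regeneration added for 1 h RT. Detection reagent 20 min, luminescence read as relative luminescence units.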

Experiment [5] addresses Voltage-gated inwardly rectifying potassium channel KCNH2 (Homo sapiens) (UniProt Q12809). Briefly: Human Ether-a-go-go-Related Gene (hERG) channel small molecule antagonists: fluorescence cell-based qHTS assay (AID 1671200).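 Note: hERG-expressing U2OS cells given a thallium stimulus after FluxOR II dye loading; nearly all actives have a fitted effect of over 50% in size.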 As to conditions: hERG-U2OS cells, FluxOR thallium flux fluorescence; series mostly up to 76.8 µM. In short, it runs like this: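 U2OS cells expressing the channel were plated at 1000 cells/well, incubated overnight at 37 C, then loaded with FluxOR II thallium-sensitive dye for 1 h at room temperature in the dark, with a further 10 min at room temperature before stimulation.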

Several values for one entry are separate records, joined by “and”; a condition that tells them apart may be missing. Equal entries are not always repeated. Results filed as inconclusive are left out. Where a structure was tested more than once in an assay, its records may differ in their call. Activity calls are given as the source filed them. Calls come from the whole dose curve; as a rule, active = well fitted curve in the direction sought with a large enough effect in the repeat runs; inconclusive = weak or mixed curves; inactive = no such curve, though single readings can be large; an effect the other way counts as inactive or inconclusive.

Sequence of Cytochrome P450 1A2 (Homo sapiens) (P05177 whole entry, looked up): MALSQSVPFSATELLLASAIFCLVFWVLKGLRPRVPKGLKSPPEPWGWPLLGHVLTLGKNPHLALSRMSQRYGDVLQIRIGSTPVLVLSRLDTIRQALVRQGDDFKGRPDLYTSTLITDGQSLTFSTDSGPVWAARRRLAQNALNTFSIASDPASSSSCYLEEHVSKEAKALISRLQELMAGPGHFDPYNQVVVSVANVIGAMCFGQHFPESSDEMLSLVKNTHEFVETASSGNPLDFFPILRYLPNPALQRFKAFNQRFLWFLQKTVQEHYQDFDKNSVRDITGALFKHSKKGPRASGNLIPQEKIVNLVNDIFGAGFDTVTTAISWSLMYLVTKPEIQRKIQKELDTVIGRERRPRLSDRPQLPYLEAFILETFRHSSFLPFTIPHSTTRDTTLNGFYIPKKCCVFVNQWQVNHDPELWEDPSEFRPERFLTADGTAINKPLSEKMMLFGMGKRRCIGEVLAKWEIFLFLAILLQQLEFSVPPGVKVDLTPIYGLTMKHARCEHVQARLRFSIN
Sequence of Cytochrome P450 2C19 (Homo sapiens) (P33261 whole entry, looked up): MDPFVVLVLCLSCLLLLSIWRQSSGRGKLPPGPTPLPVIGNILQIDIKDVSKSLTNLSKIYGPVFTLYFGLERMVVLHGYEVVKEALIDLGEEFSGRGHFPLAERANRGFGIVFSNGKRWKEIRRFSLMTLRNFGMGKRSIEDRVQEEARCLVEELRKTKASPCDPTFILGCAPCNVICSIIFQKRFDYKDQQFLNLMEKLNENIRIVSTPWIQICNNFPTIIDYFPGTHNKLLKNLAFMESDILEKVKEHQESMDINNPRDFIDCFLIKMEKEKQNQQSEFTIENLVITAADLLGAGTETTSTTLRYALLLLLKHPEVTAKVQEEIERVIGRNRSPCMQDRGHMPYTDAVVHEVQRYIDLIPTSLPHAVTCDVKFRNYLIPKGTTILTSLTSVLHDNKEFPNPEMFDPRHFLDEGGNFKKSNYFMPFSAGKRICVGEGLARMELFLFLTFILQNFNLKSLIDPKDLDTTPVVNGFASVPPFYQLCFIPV
Sequence of Voltage-gated inwardly rectifying potassium channel KCNH2 (Homo sapiens) (Q12809 whole entry, looked up): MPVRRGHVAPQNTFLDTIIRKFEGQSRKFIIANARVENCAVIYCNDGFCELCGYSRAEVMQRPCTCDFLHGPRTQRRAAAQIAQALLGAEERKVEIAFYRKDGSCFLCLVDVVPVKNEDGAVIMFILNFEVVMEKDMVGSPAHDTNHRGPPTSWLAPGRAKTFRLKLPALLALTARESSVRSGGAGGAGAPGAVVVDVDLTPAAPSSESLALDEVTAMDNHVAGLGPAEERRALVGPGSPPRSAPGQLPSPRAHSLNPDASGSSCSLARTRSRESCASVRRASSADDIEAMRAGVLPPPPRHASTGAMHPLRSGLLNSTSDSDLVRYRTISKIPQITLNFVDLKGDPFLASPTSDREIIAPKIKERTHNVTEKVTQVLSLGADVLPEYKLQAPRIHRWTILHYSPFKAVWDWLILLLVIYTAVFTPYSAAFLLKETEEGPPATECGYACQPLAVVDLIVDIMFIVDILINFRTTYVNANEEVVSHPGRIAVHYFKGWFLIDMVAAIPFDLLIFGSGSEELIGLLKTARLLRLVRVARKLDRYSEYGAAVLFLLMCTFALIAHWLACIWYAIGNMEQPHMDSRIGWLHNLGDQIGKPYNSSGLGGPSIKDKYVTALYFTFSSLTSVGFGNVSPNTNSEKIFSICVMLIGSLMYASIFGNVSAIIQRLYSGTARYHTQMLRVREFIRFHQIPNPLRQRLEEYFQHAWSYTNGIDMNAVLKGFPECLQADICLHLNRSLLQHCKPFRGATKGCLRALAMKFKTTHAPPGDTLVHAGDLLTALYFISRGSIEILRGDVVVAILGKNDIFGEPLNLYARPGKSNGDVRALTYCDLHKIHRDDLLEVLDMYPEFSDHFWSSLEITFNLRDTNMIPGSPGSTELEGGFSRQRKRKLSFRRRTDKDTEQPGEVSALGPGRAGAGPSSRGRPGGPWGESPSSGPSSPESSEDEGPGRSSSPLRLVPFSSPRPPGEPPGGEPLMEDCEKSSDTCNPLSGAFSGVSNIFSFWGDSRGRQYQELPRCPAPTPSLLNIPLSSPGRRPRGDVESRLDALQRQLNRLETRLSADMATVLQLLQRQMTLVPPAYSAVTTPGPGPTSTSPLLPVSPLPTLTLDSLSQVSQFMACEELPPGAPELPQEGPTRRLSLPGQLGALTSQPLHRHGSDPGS
Sequence of Cytochrome P450 3A4 (Homo sapiens) (P08684 whole entry, looked up): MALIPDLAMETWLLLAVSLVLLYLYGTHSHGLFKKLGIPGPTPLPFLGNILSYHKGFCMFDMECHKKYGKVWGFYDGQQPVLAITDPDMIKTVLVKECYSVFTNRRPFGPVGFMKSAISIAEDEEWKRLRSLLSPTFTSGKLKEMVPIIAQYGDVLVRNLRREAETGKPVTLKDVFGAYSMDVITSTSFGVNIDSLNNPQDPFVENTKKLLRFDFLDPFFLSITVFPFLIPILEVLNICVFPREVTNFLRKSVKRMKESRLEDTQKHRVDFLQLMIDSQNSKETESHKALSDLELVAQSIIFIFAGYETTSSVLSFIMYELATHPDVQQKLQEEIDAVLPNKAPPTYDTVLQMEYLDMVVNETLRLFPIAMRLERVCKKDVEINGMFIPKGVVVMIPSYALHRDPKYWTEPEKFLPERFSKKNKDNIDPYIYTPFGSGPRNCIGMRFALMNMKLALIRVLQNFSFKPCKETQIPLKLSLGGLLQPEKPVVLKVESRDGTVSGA
Sequence of Cytochrome P450 2C9 (Homo sapiens) (P11712 whole entry, looked up): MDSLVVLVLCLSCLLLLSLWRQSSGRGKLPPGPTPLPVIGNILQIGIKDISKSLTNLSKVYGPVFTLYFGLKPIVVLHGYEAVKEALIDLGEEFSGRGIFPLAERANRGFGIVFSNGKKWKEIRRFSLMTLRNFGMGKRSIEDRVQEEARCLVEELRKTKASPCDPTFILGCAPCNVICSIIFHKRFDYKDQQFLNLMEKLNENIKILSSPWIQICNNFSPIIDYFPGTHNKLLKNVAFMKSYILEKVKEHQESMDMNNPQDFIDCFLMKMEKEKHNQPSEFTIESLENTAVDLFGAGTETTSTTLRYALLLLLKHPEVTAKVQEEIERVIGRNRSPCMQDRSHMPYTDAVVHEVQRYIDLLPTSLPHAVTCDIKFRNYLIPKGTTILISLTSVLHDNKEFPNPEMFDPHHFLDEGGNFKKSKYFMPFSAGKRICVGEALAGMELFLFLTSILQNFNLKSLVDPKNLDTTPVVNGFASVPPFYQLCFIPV

In the case of `CC(C)(C)NCC(O)c1ccc(O)c(CO)c1` (configuration not stated), the Potency result in experiment [1], in experiment [2], in experiment [3] and in experiment [4] was “inactive” in each case.
`COc1ccccc1NC(=O)CC(C)=O`: the Potency in experiment [1] was 78.5 µM (active) and inactive; in experiment [3], 31.3 µM (active) and 35.6 µM (active); in experiment [4], 63.3 µM (active). Further, in experiment [2], the Potency entry is “inactive”.
`CCOCCO`: the Potency result in experiment [1], in experiment [2], in experiment [3] and in experiment [4] was “inactive” each time.
As to `C=CC(=O)NC(C)(C)CS(=O)(=O)O`, the Potency entry in experiment [1], in experiment [2], in experiment [3], in experiment [5] and in experiment [4] was “inactive” in each case.
As for `CCCCOCCOCCSC#N`, the Potency is 8.4 µM (active) and inactive in experiment [1]; 6.67 µM (active) and 11.1 µM (active) in experiment [3]. Also, the Potency entry in experiment [2], in experiment [5] and in experiment [4] was “inactive” throughout.
As for `CN(C)C=O`, the Potency entry in experiment [1], in experiment [2], in experiment [3], in experiment [5] and in experiment [4] was “inactive” in each case.
As for `CCN(CC)CCOC(=O)c1ccc(N)cc1`, the Potency entry in experiment [1], in experiment [2], in experiment [3] and in experiment [4] was “inactive” in each case.
On to `CCCCC/C(C=O)=C\c1ccccc1`, for which the Potency in experiment [1] was 35.6 µM (active) and 39.9 µM (active) and inactive; in experiment [2], 39.9 µM (active); in experiment [3], 28.3 µM (active) and 35.6 µM (active) and 5.49 µM (active). In addition, the Potency result in experiment [5] and in experiment [4] was “inactive” in each case.
Regarding `CC1=C(/C=C/C(C)=C/C=C/C(C)=C/C(=O)O)C(C)(C)CCC1`, the Potency in experiment [1] is 20 µM (active) and 35.5 µM (active); in experiment [2], 71.1 µM (active) and 39.9 µM (active) and 34.7 µM (active); in experiment [4], 35.6 µM (active) and 28.2 µM (active). Also, the Potency entry in experiment [3] was “inactive”.
As for `COCC(C)N` (configuration not stated), the Potency entry in experiment [1], in experiment [2] and in experiment [4] was “inactive” throughout. Also, the Potency in experiment [3] is 44.8 µM (active).
Regarding `O=c1cc[nH]c(=O)[nH]1`, the Potency entry in experiment [1], in experiment [2], in experiment [3], in experiment [5] and in experiment [4] was “inactive” in each case.
Take `O=C(O)CN(CC(=O)O)CC(=O)O`: the Potency in experiment [1] is 36.1 µM (active) and inactive. The Potency result in experiment [2], in experiment [3] and in experiment [4] was “inactive” in each case.
As to `CC(=O)Oc1ccccc1C(=O)O`, the Potency in experiment [1] was 79.2 µM (active) and inactive; in experiment [3] it was “inactive and 24.5 µM (active)”. The Potency result in experiment [2] and in experiment [4] was “inactive” each time.
With `O=C(O)CCCCC1CCSS1` (configuration not stated), the Potency in experiment [1] is 49.6 µM (active) and inactive. The Potency result in experiment [2], in experiment [3], in experiment [5] and in experiment [4] was “inactive” in each case.
For `COC(=O)C1CCC(C(=O)OC)CC1` (configuration not stated), the Potency entry in experiment [1], in experiment [2], in experiment [3], in experiment [5] and in experiment [4] was “inactive” throughout.
In the case of `CCCCCCCCCCCCCCCCCC(=O)OCC(O)CO` (configuration not stated), the Potency entry in experiment [1], in experiment [2], in experiment [3] and in experiment [4] was “inactive” throughout.
For `CCCCCCCCOc1ccc(C(=O)c2ccccc2)c(O)c1`, the Potency result in experiment [1] is “inactive and 35.6 µM (active)”; in experiment [2], 12.6 µM (active). In addition, the Potency result in experiment [3], in experiment [5] and in experiment [4] was “inactive” in each case.
With `O=[N+]([O-])c1ccc(O)cc1`, the Potency in experiment [1] was 33 µM (active); in experiment [3], 20.8 µM (active) and inactive; in experiment [4], 5.86 µM (active) and inactive. Further, the Potency entry in experiment [2] and in experiment [5] was “inactive” throughout.
Take `O=C1CCCCCN1`: the Potency in experiment [1] was 40 µM (active) and inactive. In addition, the Potency result in experiment [2], in experiment [3] and in experiment [4] was “inactive” in each case.
On to `COc1ccc(O)cc1`, for which, in experiment [1], the Potency is 34.3 µM (active) and inactive. The Potency entry in experiment [2], in experiment [3] and in experiment [4] was “inactive” each time.
In the case of `O=C(O)Cc1cccc2ccccc12`, the Potency entry in experiment [1], in experiment [2] and in experiment [4] was “inactive” throughout. Also, the Potency in experiment [3] was 33.5 µM (active) and 43.5 µM (active).
As to `CCCCNC(=O)NS(=O)(=O)c1ccc(N)cc1`, the Potency entry in experiment [1], in experiment [2], in experiment [3] and in experiment [4] was “inactive” in each case.
As to `OC[C@@H](O)[C@@H](O)[C@H](O)[C@H](O)CO`, the Potency result in experiment [1], in experiment [3], in experiment [5] and in experiment [4] was “inactive” in each case. The Potency result in experiment [2] was “inactive and 89.4 µM (active)”.
For `C=C(C)OC(C)=O`, the Potency entry in experiment [1], in experiment [2], in experiment [3] and in experiment [4] was “inactive” in each case.
Regarding `NC(=O)c1ccc([N+](=O)[O-])cc1Cl`, the Potency entry in experiment [1], in experiment [3], in experiment [5] and in experiment [4] was “inactive” each time. Moreover, the Potency in experiment [2] is 71 µM (active) and inactive.
Turning to `COC(=O)c1ccc(C=O)cc1`, the Potency was 71 µM (active) and inactive in experiment [1]; 42.3 µM (active) in experiment [3]. The Potency result in experiment [2] and in experiment [4] was “inactive” in each case.
For the molecule `CN(C)Cc1cc(CN(C)C)c(O)c(CN(C)C)c1`, the Potency entry in experiment [1], in experiment [2], in experiment [3] and in experiment [4] was “inactive” throughout.
Consider `COc1cc(C=O)ccc1O`, for which the Potency result in experiment [1], in experiment [2], in experiment [3], in experiment [5] and in experiment [4] was “inactive” each time.
As to `NC(=O)N/N=C/c1ccc([N+](=O)[O-])o1`, the Potency result in experiment [1] is “inactive and 39.9 µM (active) and 43.6 µM (active)”; in experiment [3], “inactive and 41.5 µM (active)”. Moreover, the Potency entry in experiment [2] and in experiment [4] was “inactive” each time.
Take `OCCCc1ccccc1`: the Potency in experiment [1] is 31.7 µM (active) and inactive; in experiment [3], 35.6 µM (active). Besides, the Potency result in experiment [2] and in experiment [4] was “inactive” in each case.
